This is an account of results in PubChem BioAssay AID652071 (NMMLSC, 2013).

The source made the active and inactive calls. No rule for the calls is given here.

The nature of this assay: V-ATPase proton transport modulators in yeast, dose response, S. cerevisiae, pHLuorin, powder set 4 (AID 652071). Particulars: S. cerevisiae pHLuorin cytosolic pH fluorescence; series mostly up to 100 µM.
Consider `CC(=O)N1CCN(c2ccccc2NC(=O)c2cccc(S(=O)(=O)N(C)C)c2)CC1`, for which the outcome was inactive.
`O=C(Nc1ccccc1N1CCCCC1)c1cccc(Br)n1`: the outcome was inactive.
In the case of `N#Cc1cccc(C(=O)Nc2ccccc2N2CCCCC2)c1`, the molecule was classed as inactive.
Consider `CS(=O)(=O)c1cccc(C(=O)Nc2ccccc2N2CCOCC2)c1`, for which the result was inactive.
The same measure for `CN1CCN(c2ccccc2NC(=O)c2cccc(Br)n2)CC1`: “inactive”; for `O=C(Nc1ccccc1N1CCCCC1)c1cccc(C(F)(F)F)c1`: “inactive”; for `CC(=O)N1CCN(c2ccccc2NC(=O)c2cccc(CS(C)(=O)=O)c2)CC1`: “inactive”.
The same measure for `CS(=O)(=O)c1ccc(C(=O)Nc2ccccc2N2CCCCC2)o1`: “inactive”; for `CN(C)Cc1cccc(C(=O)Nc2ccccc2N2CCCCC2)c1`: “inactive”; for `CN1CCN(c2ccccc2NC(=O)c2cccc(CC#N)c2)CC1`: “inactive”.
On to `CN1CCN(c2ccccc2NC(=O)c2ccc(C(C)(C)C)o2)CC1`, for which the molecule was classed as inactive.
As for `CN1CCN(c2ccccc2NC(=O)c2cccc(Cl)n2)CC1`, the call was inactive.
For `CC(=O)N1CCN(c2ccccc2NC(=O)c2ccc(-c3ccccc3)o2)CC1`, the call was inactive.
The same measure for `O=C(Nc1ccccc1N1CCCCC1)c1cccc(C(F)(F)F)n1`: “inactive”; for `CC(=O)N1CCN(c2ccccc2NC(=O)c2cccc(C(F)(F)F)n2)CC1`: “inactive”.
The same measure for `COCc1cccc(C(=O)Nc2ccccc2N2CCN(C)CC2)c1`: “inactive”; for `CN(C)C(=O)c1cccc(C(=O)Nc2ccccc2N2CCCCC2)c1`: “inactive”; for `O=C(c1occc1-c1ccccc1)N1CCN(c2nc3ccc(F)cc3s2)CC1`: “inactive”.
As for `CC(=O)N1CCN(c2ccccc2NC(=O)c2cccc(CN(C)C)c2)CC1`, the result was inactive.
